Test results taken from PubChem BioAssay (Tox21).
“And” between values parts separate entries of the source, which are not always exact repeats. Equal values may be shown once. Inconclusive results are not listed. The source made the active and inactive calls. Unless noted, the call rests on the fitted dose curve.

Tests used:
[1] = Nuclear factor erythroid 2-related factor 2/antioxidant responsive element (Nrf2/ARE) small molecule agonists: qHTS cell viability counter screen in human keratinocytes (AID 1919968; active means well fitted curve in the direction sought with a large enough effect in the repeat runs; an effect the other way counts as inactive or inconclusive; further: nearly all actives have a fitted effect of over 55% in size; further: potency means the concentration at half of the fitted maximal effect)
Method in brief: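 Stably transfected HaCaT (KeratinoSens), 1,500/well. Test agents in DMSO were applied for 23 h, 37 C/5% CO2. CellTiter-Fluor was incubated 1 h before the fluorescence read.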

[2] = Nuclear factor erythroid 2-related factor 2/antioxidant responsive element (Nrf2/ARE) small molecule agonists: luciferase reporter gene qHTS assay in human keratinocytes (AID 1919969); further: nearly all actives have a fitted effect of over 35% in size; further: potency means the concentration at half of the fitted maximal effect
[3] = biological target: Gonadotropin-releasing hormone receptor (Homo sapiens) (UniProt P30968); assay: Human gonadotropin-releasing hormone receptor (GnRHR) small molecule agonists, calcium flux assay in GnRHR-HEK293 cells (AID 1920063); further: nearly all actives have a fitted effect of over 35% in size
Method in brief: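 Stable human GnRHR HEK293 line. 18 h plating, then calcium dye for 1 h at 37 C. Agonist-mode compound addition from DMSO stocks; fluorescence monitored 3 min.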

[4] = biological target: KiSS-1 receptor (Homo sapiens) (UniProt Q969F8); assay: Human kisspeptin (KISS1R) small molecule agonists, calcium flux assay in KISS1R-HEK293 cells (AID 1920064; active means well fitted curve in the direction sought with a large enough effect in the repeat runs; an effect the other way counts as inactive or inconclusive)
Method in brief: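 After overnight (18 h) culture at 37 C/5% CO2, human KISS1R-HEK293 cells received calcium dye for 1 h, then test compound; emission at 540 nm (excitation 480 nm) was tracked for 3 min.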

[5] = G protein-coupled receptor (GPCR) small molecule agonists, calcium flux assay: HEK293 wild type cell line counter screen (AID 1920065)
Method in brief: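 Following 18 h incubation at 37 C/5% CO2, plates got calcium dye for 1 h; compounds, ATP or DMSO were then pinned in and fluorescence followed kinetically (480/540 nm).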

[6] = p53 small molecule agonists, cell-based qHTS assay with human liver microsomes (AID 1963577);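 further: p53 response element beta-lactamase reporter cells with liver microsomes plus NADPH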
Method in brief: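 Steps: plate p53RE-bla cells, incubate 5 h at 37 C; add compound in DMSO; add microsomes (0.5 mg/mL final) and NADPH (0.5 mg/mL final); incubate 16 h at 37 C; add LiveBLAzer, 2 h RT; read fluorescence.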

[7] = p53 small molecule agonists, cell-based qHTS assay with rat liver microsomes (AID 1963578)
Method in brief: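 Metabolic activation is supplied by rat liver microsomes with NADPH (each 0.5 mg/mL final). p53RE-bla cells incubate with compound 16 h at 37 C; reporter activity is measured by LiveBLAzer fluorescence.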

[8] = p53 small molecule agonists, cell-based qHTS assay with rat liver microsomes: qHTS cell viability counter screen (AID 1963580); further: nearly all actives have a fitted effect of over 45% in size; further: potency means the concentration at half of the fitted maximal effect
Method in brief: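 Luminescent ATP readout (CellTiter-Glo, 30 min at room temperature) reports viability of p53RE-bla HCT-116 cells after 16 h at 37 C with test compounds under metabolic activation by rat liver microsomes and NADPH at 0.5 mg/mL final each.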

[9] = p53 small molecule agonists, cell-based qHTS assay (AID 1963582; active means well fitted activation curve with a large enough effect in the signal ratio in the repeat runs, not every such curve was filed as active; the % refers to the signal ratio)
Method in brief: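 Measured: fluorescence from cleaved LiveBLAzer substrate. System: p53RE-bla cells, 16 h compound treatment at 37 C, 2 h substrate step at room temperature.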

[10] = biological target: 5-hydroxytryptamine receptor 2A (Homo sapiens) (UniProt P28223); assay: 5-hydroxytryptamine receptor 2A (HTR2A) small molecule antagonists, cell-based qHTS assay (AID 1963586); further: nearly all actives have a fitted effect of over 45% in size
Method in brief: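 CHO cells stably expressing human HTR2A were plated for 18 h at 37 C, then loaded with calcium dye for 1 h. Compounds were preincubated 5 min at room temperature before DOI (4 nM solution) was added. Kinetic fluorescence was read for 3 min.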

[11] = biological target: 5-hydroxytryptamine receptor 2A (Homo sapiens) (UniProt P28223); assay: 5-hydroxytryptamine receptor 2A (HTR2A) small molecule agonists, cell-based qHTS assay (AID 1963587); further: nearly all actives have a fitted effect of over 30% in size
Method in brief: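 HTR2A-CHO cells, plated 18 h at 37 C/5% CO2, dye-loaded 1 h at 37 C; compounds in DMSO added by pin tool (agonist mode). Intracellular calcium flux read as kinetic fluorescence on FDSS over 2 min at 1 s intervals.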

[12] = biological target: Muscarinic acetylcholine receptor M1 (Homo sapiens) (UniProt P11229); assay: Cholinergic receptor muscarinic 1 (CHRM1) small molecule antagonists, cell-based qHTS assay (AID 1963588); further: nearly all actives have a fitted effect of over 40% in size
Method in brief: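 Compounds were tested at 15 concentrations in three independent runs. Dye-loaded CHRM1-CHO cells were exposed 5 min at room temperature before stimulation by acetylcholine added at 50nM. Intracellular calcium was read kinetically on FDSS for 3 min.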

[13] = biological target: Muscarinic acetylcholine receptor M1 (Homo sapiens) (UniProt P11229); assay: Cholinergic receptor muscarinic 1 (CHRM1) small molecule agonists, cell-based qHTS assay (AID 1963589); further: nearly all actives have a fitted effect of over 35% in size
Method in brief: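 Kinetic fluorescence (1 s intervals) of calcium-sensitive dye in human M1 CHO cells after compound addition; cells pre-incubated 18 h at 37 C/5% CO2 and dye-loaded 1 h.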

[14] = cAMP Responsive Elements (CRE) small molecule agonists, cell-based qHTS assay (AID 1963590)
Method in brief: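 Test agents in DMSO were incubated 3 h at 37 C/5% CO2 with CRE-bla HEK 293T cells seeded 18 h earlier; LiveBLAzer B/G FRET substrate was added and read after 2 h at room temperature.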

[15] = cAMP Responsive Elements (CRE) small molecule antagonists, cell-based qHTS assay (AID 1963591; active means well fitted inhibition curve with a large enough effect in the signal ratio in the repeat runs, not every such curve was filed as active; the % refers to the signal ratio)
Method in brief: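 Reporter line CRE-bla HEK 293T in dialyzed-FBS DMEM; cells preincubated 18 h, treated 3 h with compound plus NKH477 (0.25 uM final); LiveBLAzer FRET, 2 h RT.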

[16] = biological target: Beta-2 adrenergic receptor (Homo sapiens) (UniProt P07550); assay: Adrenergic beta2 receptor (ADRB2) small molecule antagonists, cell-based qHTS assay (AID 1963592); further: series mostly up to about 92 µM; nearly all actives have a fitted effect of over 50% in size
Method in brief: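 Assay format: CHO-ADRB2 cells, 18-20hr seeding at 37C/5% CO2, then compound plus 1nM isoproterenol agonist mix for 0.5hr RT. Homogeneous time-resolved fluorescence cAMP detection after 1hr, expressed as 665/615 nm ratio.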

[17] = biological target: Beta-2 adrenergic receptor (Homo sapiens) (UniProt P07550); assay: Adrenergic beta2 receptor (ADRB2) small molecule agonists, cell-based qHTS assay (AID 1963593);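 further: CHO cells stably overexpressing human ADRB2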
Method in brief: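 CHO cells stably over-expressing ADRB2 were plated overnight at 37C, then dosed with compounds plus a stimulation mix containing 100uM IBMX and 25uM Ro-20-1724 for 0.5hr at room temperature. cAMP was measured by HTRF competition, 1hr.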

[18] = biological target: D(2) dopamine receptor (Homo sapiens) (UniProt P14416); assay: Dopamine D2 receptor (DRD2) small molecule agonists, cell-based qHTS assay (AID 1963594); further: nearly all actives have a fitted effect of over 35% in size
Method in brief: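 HEK293 cells stably expressing DRD2 were cultured 24 h at 37 C, then given Ro20-1724 (0.1 mM final) and compounds for 10 min at room temperature. NKH477 (200nM) was then added for 30 min. cAMP was read by HTRF.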

[19] = biological target: D(2) dopamine receptor (Homo sapiens) (UniProt P14416); assay: Dopamine D2 receptor (DRD2) small molecule antagonists, cell-based qHTS assay (AID 1963595; active means well fitted inhibition curve with a large enough effect in the signal ratio in the repeat runs, with a control signal flat; the % refers to the signal ratio)
Method in brief: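 HEK293 cells stably expressing DRD2 were preincubated with 0.1 mM Ro20-1724, then with compound for 10 min at room temperature. Cells were stimulated with 200 nM NKH477 plus 12 nM quinpirole for 30 min, and cAMP was read by HTRF.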

[20] = p53 small molecule agonists, cell-based qHTS assay with human liver microsomes: qHTS cell viability counter screen (AID 1963579); further: nearly all actives have a fitted effect of over 45% in size
Method in brief: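 After the 460/530 nm beta-lactamase read, CellTiter-Glo was added to the same wells and luminescence measured after 30 min at room temperature, giving viability of p53RE-bla cells treated 16 h with compounds plus microsomes and NADPH.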

Measured: Potency

Sequence of Muscarinic acetylcholine receptor M1 (Homo sapiens) (P11229 whole entry, looked up): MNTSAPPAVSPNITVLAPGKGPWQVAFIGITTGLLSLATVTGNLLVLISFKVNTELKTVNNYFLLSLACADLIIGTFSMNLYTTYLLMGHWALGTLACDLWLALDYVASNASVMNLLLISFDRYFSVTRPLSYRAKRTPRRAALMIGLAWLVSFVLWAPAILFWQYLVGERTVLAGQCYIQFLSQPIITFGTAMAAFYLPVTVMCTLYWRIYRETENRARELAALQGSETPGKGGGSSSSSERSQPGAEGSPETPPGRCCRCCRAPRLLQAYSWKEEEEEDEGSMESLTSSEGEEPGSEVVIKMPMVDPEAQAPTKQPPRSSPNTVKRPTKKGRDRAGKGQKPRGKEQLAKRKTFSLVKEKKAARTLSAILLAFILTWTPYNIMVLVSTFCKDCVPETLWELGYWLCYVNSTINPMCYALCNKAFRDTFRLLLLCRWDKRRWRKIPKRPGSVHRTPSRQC
Sequence of 5-hydroxytryptamine receptor 2A (Homo sapiens) (P28223 whole entry, looked up): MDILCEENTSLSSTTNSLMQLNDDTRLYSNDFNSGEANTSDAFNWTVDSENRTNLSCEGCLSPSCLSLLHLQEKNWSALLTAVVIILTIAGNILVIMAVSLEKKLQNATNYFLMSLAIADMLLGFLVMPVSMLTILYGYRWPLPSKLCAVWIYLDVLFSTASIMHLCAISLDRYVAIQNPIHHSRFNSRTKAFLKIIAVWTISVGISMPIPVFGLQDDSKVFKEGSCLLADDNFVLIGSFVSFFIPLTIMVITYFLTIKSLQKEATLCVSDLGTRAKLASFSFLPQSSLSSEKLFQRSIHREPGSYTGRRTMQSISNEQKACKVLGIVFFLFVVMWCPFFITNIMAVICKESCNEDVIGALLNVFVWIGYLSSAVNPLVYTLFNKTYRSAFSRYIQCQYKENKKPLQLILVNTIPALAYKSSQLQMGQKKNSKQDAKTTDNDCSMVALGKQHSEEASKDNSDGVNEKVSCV
Sequence of Gonadotropin-releasing hormone receptor (Homo sapiens) (P30968 whole entry, looked up): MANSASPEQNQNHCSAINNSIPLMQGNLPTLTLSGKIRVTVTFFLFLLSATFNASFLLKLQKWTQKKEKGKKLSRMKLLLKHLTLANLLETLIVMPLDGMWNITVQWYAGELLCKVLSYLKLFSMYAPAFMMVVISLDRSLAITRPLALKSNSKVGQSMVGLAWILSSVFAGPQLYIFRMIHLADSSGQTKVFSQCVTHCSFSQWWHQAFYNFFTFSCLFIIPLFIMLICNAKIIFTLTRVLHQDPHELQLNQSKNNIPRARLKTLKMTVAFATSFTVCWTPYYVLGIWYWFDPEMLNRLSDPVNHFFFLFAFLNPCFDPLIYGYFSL
Sequence of KiSS-1 receptor (Homo sapiens) (Q969F8 whole entry, looked up): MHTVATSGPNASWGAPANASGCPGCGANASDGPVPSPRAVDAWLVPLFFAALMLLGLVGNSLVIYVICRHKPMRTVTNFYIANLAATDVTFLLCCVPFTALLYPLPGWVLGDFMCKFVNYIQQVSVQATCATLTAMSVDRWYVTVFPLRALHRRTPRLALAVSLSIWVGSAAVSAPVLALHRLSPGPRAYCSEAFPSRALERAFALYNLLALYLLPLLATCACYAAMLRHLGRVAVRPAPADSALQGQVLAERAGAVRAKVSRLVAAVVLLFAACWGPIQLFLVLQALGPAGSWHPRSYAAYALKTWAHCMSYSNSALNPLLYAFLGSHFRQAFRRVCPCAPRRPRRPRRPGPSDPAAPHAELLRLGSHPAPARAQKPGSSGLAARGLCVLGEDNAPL
Sequence of Beta-2 adrenergic receptor (Homo sapiens) (P07550 whole entry, looked up): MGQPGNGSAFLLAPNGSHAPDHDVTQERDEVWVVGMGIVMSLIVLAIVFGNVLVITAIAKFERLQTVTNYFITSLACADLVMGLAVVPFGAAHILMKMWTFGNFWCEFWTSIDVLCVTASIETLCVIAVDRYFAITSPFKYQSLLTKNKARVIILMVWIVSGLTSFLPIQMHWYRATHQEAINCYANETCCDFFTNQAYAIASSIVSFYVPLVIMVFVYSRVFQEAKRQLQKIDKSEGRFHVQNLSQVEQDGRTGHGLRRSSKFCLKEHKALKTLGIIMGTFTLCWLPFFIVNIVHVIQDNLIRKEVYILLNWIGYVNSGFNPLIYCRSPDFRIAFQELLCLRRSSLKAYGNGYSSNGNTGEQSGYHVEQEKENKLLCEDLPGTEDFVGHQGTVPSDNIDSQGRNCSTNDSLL
Sequence of D(2) dopamine receptor (Homo sapiens) (P14416 whole entry, looked up): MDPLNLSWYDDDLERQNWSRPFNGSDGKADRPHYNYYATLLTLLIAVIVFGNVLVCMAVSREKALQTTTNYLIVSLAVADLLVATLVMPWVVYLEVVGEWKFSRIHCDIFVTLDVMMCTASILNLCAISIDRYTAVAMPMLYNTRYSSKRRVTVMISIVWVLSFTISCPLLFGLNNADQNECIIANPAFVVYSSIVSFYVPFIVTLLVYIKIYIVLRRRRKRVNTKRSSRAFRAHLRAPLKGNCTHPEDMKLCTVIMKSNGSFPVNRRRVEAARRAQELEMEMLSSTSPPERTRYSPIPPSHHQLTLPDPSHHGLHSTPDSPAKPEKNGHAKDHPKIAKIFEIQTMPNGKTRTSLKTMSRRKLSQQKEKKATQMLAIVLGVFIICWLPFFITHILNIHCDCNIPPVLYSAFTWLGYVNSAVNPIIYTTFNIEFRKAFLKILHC

Cc1cn([C@H]2C[C@H](F)[C@@H](CO)O2)c(=O)[nH]c1=O
not listed: [20]
inactive: all other assays above

Cc1cc(C)cc(N)c1
not listed: [18] | [20]
inactive: all other assays above

ClC(c1ccccc1)(c1ccccc1)c1ccccc1
not listed: [16] | [17] | [20]
inactive: all other assays above

Cc1cc(C)cc(OCC2CNC(=O)O2)c1 (centres undefined)
not listed: [15] | [20]
inactive: all other assays above

Cc1cc(O)c(Cl)cc1C
not listed: [17] | [20]
inactive: all other assays above

CCOC(=O)c1c(C)n(C)c2ccc(O)cc12
not listed: [8] | [15]
inactive: all other assays above

O=C(C(=O)c1ccco1)c1ccco1
not listed: [17] | [19] | [20]
inactive: all other assays above

CC(C)=O
not listed: [8] | [13]
inactive: all other assays above

CO[C@@]1(NC(=O)C(C(=O)O)c2ccc(O)cc2)C(=O)N2C(C(=O)O)=C(CSc3nnnn3C)CO[C@@H]21 (some centres undefined)
not listed: [20]
inactive: all other assays above

CN(C(=O)c1c(O)c2ccccc2n(C)c1=O)c1ccccc1
not listed: [20]
inactive: all other assays above

CN(C)c1ccc(C(=C2C=CC(=[N+](C)C)C=C2)c2ccc(N(C)C)cc2)cc1
inactive: [3] | [4] | [5] | [6] | [7] | [9]
active: [1] 7.66 µM and 13.7 µM | [2] 6.08 µM | [8] 22.8 µM and 36.3 µM

CCO[Si](C)(OCC)OCC
not listed: [8]
inactive: all other assays above

CCOC(=O)NCCC[Si](OCC)(OCC)OCC
not listed: [8] | [10] | [17]
inactive: all other assays above

Cc1c(O)cccc1C(=O)N[C@@H](CSc1ccccc1)[C@H](O)CN1C[C@H]2CCCC[C@H]2C[C@H]1C(=O)NC(C)(C)C
active: [1] 11.9 µM
inactive: [2] | [3] | [4] | [5] | [6] | [7] | [20] | [18] | [19]

CCN(CC)S(=O)(=O)c1ccc(C(=O)O)cc1
not listed: [19] | [20]
inactive: all other assays above
